{
  "source": "PubChem BioAssay (EPA / NIEHS)",
  "note": "Activity calls are given as the source filed them. How the source made its calls: active means hit-call score of the fitted dose curve at least 0.9, where 1 is the maximum; inactive means score below 0.9.",
  "data": [
    {"biological_target": "Transcriptional activator Myb (Homo sapiens) (UniProt P10242)", "sequence (P10242 whole entry, looked up)": "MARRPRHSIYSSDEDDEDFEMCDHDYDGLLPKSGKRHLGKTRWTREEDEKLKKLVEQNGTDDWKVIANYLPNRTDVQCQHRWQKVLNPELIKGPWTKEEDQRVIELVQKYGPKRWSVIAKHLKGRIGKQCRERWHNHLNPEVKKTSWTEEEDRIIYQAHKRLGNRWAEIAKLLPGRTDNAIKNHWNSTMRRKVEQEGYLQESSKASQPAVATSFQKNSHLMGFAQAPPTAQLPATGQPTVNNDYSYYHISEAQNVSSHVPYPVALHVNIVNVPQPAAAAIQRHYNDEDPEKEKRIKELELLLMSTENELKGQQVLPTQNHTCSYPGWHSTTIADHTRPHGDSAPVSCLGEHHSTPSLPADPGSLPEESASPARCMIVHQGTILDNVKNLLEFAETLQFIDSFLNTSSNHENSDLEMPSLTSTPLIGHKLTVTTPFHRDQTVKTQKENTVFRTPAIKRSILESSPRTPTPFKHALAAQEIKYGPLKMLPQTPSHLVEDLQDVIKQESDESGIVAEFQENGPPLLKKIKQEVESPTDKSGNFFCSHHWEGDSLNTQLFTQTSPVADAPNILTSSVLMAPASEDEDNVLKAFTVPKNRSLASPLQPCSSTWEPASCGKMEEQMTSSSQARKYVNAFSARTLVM", "assay": "ATG_Myb_CIS: Attagene CIS-FACTORIAL HepG2 Assay for human Myeloblastosis (Myb) Proto-Oncogene Transcription Factor (AID 2282986)", "conditions": "HepG2 Attagene CIS-FACTORIAL Myb reporter transcription; actives raise or lower the signal", "description": "ATG_CIS is a cell-based, multiplexed-readout assay that uses HepG2, a human liver cell line, with measurements taken at 24 hours after chemical dosing in a 24-well plate.ATG_Myb_CIS is one of 52 assay component(s) measured or calculated from the ATG_CIS assay. It is designed to make measurements of mRNA induction, a form of inducible reporter, as detected with fluorescence intensity signals by Reverse transcription polymerase chain reaction (RT-PCR) and Capillary electrophoresis technology.Data from the assay component ATG_Myb_CIS was analyzed into 1 assay endpoint. This assay endpoint, ATG_Myb_CIS, was analyzed with bidirectional fitting relative to DMSO as the negative control and baseline of activity. Using a type of inducible reporter, measures of mRNA for gain or loss-of-signal activity can be used to understand the reporter gene at the transcription factor-level as they relate to the gene MYB. Furthermore, this assay endpoint can be referred to as a primary readout, because this assay has produced multiple assay endpoints where this one serves a reporter gene function. To generalize the intended target to other relatable targets, this assay endpoint is annotated to the dna binding intended target family, where the subfamily is MYB proteins.\nHuman liver HepG2 cells are transiently transfected with multiple reporter transcription units (MRTUs) in 6-well plates using FuGene 6 reagent (Roche; 3 ml FuGene/1 mg DNA). The MRTU constructs are regulated by a cis-regulating element (promoter). […] A major difference between the CIS and TRANS system is that in CIS activities of endogenous TFs are measured, whereas the TRANS assay evaluates changes in activities of exogenous, chimeric NR-Gal4 proteins. […] At the end of 24 hour incubation, total RNA was isolated using TriZol reagent (Invitrogen). The isolated RNA is then reverse-transcribed using oligo(dT) primer and Mo-MLV reverse transcriptase (Invitrogen) with DNAse I (Ambion) treatment for 30 min. The one-tenth of the produced cDNA was amplified by PCR using Taq DNA polymerase (Invitrogen) and two reporter sequence-specific primers. The PCR products were fluorescently labeled by primer extension with 6-arboxyfluorescein (6-FAM) 5'-labeled reporter sequence-specific primer (2 min at 95 C, 20 s at 68 C and 10 min at 72 C) and these products were digested with 5U of HpaI (New England Biolabs) for 2h at 37 C. The fragments were purified using Qiaquick PCR columns (Qiagen), analyzed on an ABI 3130xL genetic analyzer (Applied Biosystems) with peak positions identified by using a set of X-rhodamine (ROX)-labeled MapMarker1000 molecular weight standards (BioVentures). The raw capillary electrophoresis data was processed using Attagraph software (Attagene).", "values": [
      {"smiles": "O=C1CCCCCCCCCCCCCCO1", "outcome": "inactive"},
      {"smiles": "O=C(COc1ccc(Cl)cc1)N1CCN(Cc2ccc3c(c2)OCO3)CC1", "outcome": "inactive"},
      {"smiles": "O=C(O)Cc1cccc2ccccc12", "outcome": "inactive"},
      {"smiles": "CCOC(=O)c1ccccc1OC", "outcome": "inactive"},
      {"smiles": "CCO[Si](CCCS)(OCC)OCC", "outcome": "inactive"},
      {"smiles": "CCCCCCCCCCCCCCCC(=O)O", "outcome": "inactive"},
      {"smiles": "CC(C)Oc1ccccc1O", "outcome": "inactive"},
      {"smiles": "CC(c1cc2ccccc2s1)N(O)C(N)=O", "note": "(stereo not given)", "outcome": "inactive"},
      {"smiles": "CCCCCC(=O)OCCc1ccccc1", "outcome": "inactive"},
      {"smiles": "CNCCCC12CCC(c3ccccc31)c1ccccc12", "outcome": "inactive"},
      {"smiles": "Cc1ncc([N+](=O)[O-])n1C", "outcome": "inactive"},
      {"smiles": "CC(C)OP(=O)(CP(=O)(OC(C)C)OC(C)C)OC(C)C", "outcome": "inactive"},
      {"smiles": "CC(=O)[C@H]1CC[C@H]2[C@@H]3CC=C4C[C@@H](O)CC[C@]4(C)[C@H]3CC[C@]12C", "outcome": "inactive"},
      {"smiles": "CCC(C)(O)CCC=C(C)C", "note": "(stereo not given)", "outcome": "inactive"},
      {"smiles": "CN(C)CCOCCN(C)C", "outcome": "inactive"},
      {"smiles": "CC(=O)Nc1ccc(CC(=O)O)cc1", "outcome": "inactive"},
      {"smiles": "CCCCCCCCCCCCOCCO", "outcome": "inactive"},
      {"smiles": "CCC(C)CCCC(C)(C)O", "note": "(stereo not given)", "outcome": "inactive"},
      {"smiles": "C=CC(C)(O)CCC=C(C)CCC=C(C)C", "note": "(stereo not given)", "AC50": "163 µM (active)"},
      {"smiles": "O=c1oc(=O)c2cc3c(=O)oc(=O)c3cc12", "outcome": "inactive"},
      {"smiles": "O=C(O)CN(CCN(CC(=O)O)CC(=O)O)CCN(CC(=O)O)CC(=O)O", "outcome": "inactive"},
      {"smiles": "CC(C)(COC(=O)c1ccccc1)COC(=O)c1ccccc1", "outcome": "inactive"},
      {"smiles": "Cc1ccc(C=O)cc1", "outcome": "inactive"},
      {"smiles": "CCc1c(C)cc(N)c(CC)c1N", "outcome": "inactive"},
      {"smiles": "Cc1ccc(Nc2ccc(O)c3c2C(=O)c2ccccc2C3=O)cc1", "outcome": "inactive"},
      {"smiles": "C[C@H]1C[C@@H]2[C@H]([C@@H](O)C[C@@]3(C)[C@H]2CC[C@]3(O)C(=O)CO)[C@@]2(C)C=CC(=O)C=C12", "outcome": "inactive"},
      {"smiles": "O=C(O)CCCCCCCC(=O)O", "outcome": "inactive"},
      {"smiles": "CCCCNC(=O)NS(=O)(=O)c1ccc(C)cc1", "outcome": "inactive"},
      {"smiles": "CC(=O)[O][Al][O]C(C)=O", "outcome": "inactive"},
      {"smiles": "CC(C=O)Cc1ccc(C(C)C)cc1", "note": "(stereo not given)", "outcome": "inactive"},
      {"smiles": "Nc1ccc(S(=O)(=O)O)c(N)c1", "outcome": "inactive"},
      {"smiles": "O=C1OC2(c3cc(Br)c(O)c(Br)c3Oc3c2cc(Br)c(O)c3Br)c2c(Cl)c(Cl)c(Cl)c(Cl)c21", "outcome": "inactive"},
      {"smiles": "C=CCOC(=O)CCC1CCCCC1", "outcome": "inactive"},
      {"smiles": "CC(O)C(C)O", "note": "(stereo not given)", "outcome": "inactive"},
      {"smiles": "Clc1ccc2c(c1)C(N1CCNCC1)=Nc1ccccc1O2", "outcome": "inactive"},
      {"smiles": "Cc1cccc(C)c1C", "outcome": "inactive"},
      {"smiles": "NCCCN1CCOCC1", "outcome": "inactive"},
      {"smiles": "O=C(O)c1cn(-c2ccc(F)cc2)c2cc(N3CCNCC3)c(F)cc2c1=O", "outcome": "inactive"},
      {"smiles": "CCCCCCCCCCCCSC", "outcome": "inactive"},
      {"smiles": "CCC/C=C/C=O", "outcome": "inactive"}
    ]}
  ]
}
